Screening data as filed in PubChem BioAssay.
FUS suppressor: FUS proteinopathy suppression in yeast; Potency, µM (highest dose often 76.6 µM), hits mostly activators; S. cerevisiae FUS-expressing, growth rescue, OD600, 24 h; 390,000 tested, 0.24% active; AID 1347120;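 also: plate controls were DMSO vehicle for no effect and reference control for full effect; nearly all actives have a fitted effect of over 55% in size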
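S. cerevisiae expressing FUS from galactose induction served as the toxicity model. Growth after 24hr at 30C, read as absorbance at 600 nm, indicates suppression of toxicity; compounds dosed at several concentrations.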
Abeta rescue: A-beta toxicity reversal in yeast. yeast expressing A-beta42, growth rescue, OD600, 48 h; response scale: 0% DMSO, 100% iron-clioquinol control. Potency, µM (titrated, usually from 46.1 µM), usual class: activators. 410,000 tested, 0.063% active; also: nearly all actives have a fitted effect of over 55% in size
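Growth rescue measured by 600 nm absorbance after 48 h yeast culture at 30 C with compound. Values normalized between DMSO and an equimolar ferric chloride plus clioquinol control.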
aSyn rescue: rescues yeast growth from alpha-synuclein toxicity. AID 652106. Yeast expressing alpha-synuclein, growth rescue, BacTiter-Glo, 24 h. 370,000 tested, 0.14% active. Potency, µM (titrated, usually from 46.1 µM), for inactives: at the highest dose growth rescue (activation), usual class: activators; also: % of control where 0% means no effect; nearly all actives have a fitted effect of over 65% in size
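Rescue of yeast growth: cells expressing toxic alpha-synuclein, induced in galactose at OD600 0.02, incubated with compound 24 h at 30 C. ATP luminescence quantified growth; inhibitors of toxicity appear as activators.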
TDP-43 yeast inh: inhibitors of TDP-43 toxicity in yeast; 410,000 tested, 1.8% active; TDP-43 expressing yeast growth rescue, BacTiter-Glo, 24 h; Potency, µM (top dose mostly 46.1 µM), inactives show top-dose growth rescue (activation), usual class: activators; also: % of control where 0% means no effect; nearly all actives have a fitted effect of over 50% in size
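Readout is BacTiter-Glo luminescence of cell growth, so inhibitors register as activators. TDP-43-expressing yeast at OD600=0.02 in galactose medium, after raffinose pregrowth to mid-log, were incubated with compound for 24 hr at 30 deg C.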
Chronic BCR inh: blocks chronic active B-cell receptor signaling. 340,000 tested, 0.05% active. AID 493014. ABC-DLBCL IkBa-CBG/CBR reporter, luminescence ratio, 4 h. Potency, µM (titrated, usually from 46.1 µM), without a hit: at the top dose activity change, negative = inhibition, hits mostly inhibitors; active = well fitted inhibition curve with a large enough effect in the signal ratio, with a control signal flat, not every such curve was filed as active; inconclusive = small, poorly fitted or top-dose-only effect, or effect the other way, or a change in a side signal; the % refers to the signal ratio;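 also: plate controls were basal doxycycline-induced cells for no effect and cells given 10 µM MG132 for full effect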
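TMD8 human ABC-DLBCL cells with doxycycline-inducible IκBα–green luciferase fusion and unfused red luciferase, in 0.5% FBS medium; compounds up to 46 uM, 4 h at 37C. Green/red luminescence ratio, filter-overlap corrected, fitted to concentration-response curves.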
uPA generation: inhibitors of cell surface uPA generation; Potency, µM (series often up to 38.3 µM), inactives show top-dose activity change, negative = inhibition, most hits filed as inhibitors; 330,000 tested, 0.31% active; AID 540303; cell surface uPA generation assay, qHTS; active = well fitted inhibition curve with a large enough effect; inconclusive = small, poorly fitted or top-dose-only effect; inactive = no such curve, though single readings can be large or run the other way; tested in mouse RAW 264.7 cells; also: % is scaled to controls: 0 for no effect and ±100 for the full control effect; nearly all actives have a fitted effect of over 55% in size
Active calls of the source: *; i = inactive; ? = inconclusive; . = not tested or not shown; [ ] = another dose, or the depositor's remark. Sampled rows, rich in hits. Any-hit rate of the full collection: about 2.3%. Unless noted, calls follow the shape of the dose curve; as a rule, active = well fitted curve in the direction sought with a large enough effect; inconclusive = small, poorly fitted or top-dose-only effect, or another doubt; inactive = no such curve, though single readings can be large; an effect the other way counts as inactive or inconclusive. Potency is read from the fitted curve at half-maximal effect.

SMILES	FUS suppressor	Abeta rescue	aSyn rescue	TDP-43 yeast inh	Chronic BCR inh	uPA generation
CCc1sc(C(=O)NCc2ccco2)cc1Br	i	i	-12%	16µM*	-2%	-15%
COc1ccc(-c2cc(NCc3ccc(C)cc3)n3cnnc3n2)cc1	i	i	.	11µM*	.	.
COc1ccccc1NC(=O)CCSc1nnc(-c2ccco2)o1	i	i	-3%	-5%	2%	2%
Nn1cnc2c(c1=O)C1(CCCCC1)Cc1ccccc1-2	.	i	0%	10µM*	3%	-8%
Cc1ccc(-c2ccccc2)n1-c1cccc(C(=O)O)c1	i	i	-11%	35µM*	?	-18%
COc1ccc(CCC(=O)Nc2nc3ccccc3[nH]2)cc1	i	i	8%	-2%	-12%	-1%
O=C(Nc1ccc(Br)cc1)c1ccc2ncsc2c1	i	i	-6%	3.2µM*	?	-2%
Cc1nc(Nc2ccccc2)sc1C(=O)c1ccccc1	i	i	-7%	-15%[1.82 µM]	?	-1%
O=C(NC(=S)NNC(=O)c1ccco1)c1ccccc1	i	?	13µM*	?	-9%	-15%
CN(C)S(=O)(=O)N(CCN1CCOCC1)Cc1ccccc1F	i	i	1%	9%	-9%	1%
Cc1csc(N/N=C/c2c(F)cccc2Cl)n1	i	i	-18%	28µM*	?	8%
O=C(NC(=S)Nc1ccc(F)cc1)C1CCCCC1	i	5µM*	-6%	22%	-7%	3%
COCCNC(=O)/C(C#N)=C/c1ccc(O)cc1	i	i	-37%	-27%	-6%	-1%
Nc1ccccc1SC(CC(=O)c1ccccc1)c1ccccc1 (stereo unspecified)	i	i	16%	4%	.	.
CCNC(=S)N/N=C(\C)c1ccc2ccccc2c1OC(F)F	?	5.6µM*	-9%	?	?	-8%
O=C1CCCC2=C1C1(CCCC1)N=C(Nc1nc3cc(Br)ccc3o1)N2	i	.	.	.	.	.
CSc1nc2ncc3c(n2n1)CC1c2ccccc2CCN1C3=O (stereo unspecified)	i	i	.	16µM*	?	0%
O=C(N/N=C/c1ccc(-c2ccccc2[N+](=O)[O-])o1)[C@H]1C[C@@H]1c1ccccc1	.	i	16%	-14%	?	-3%
COc1cccc(NC(C)C(=O)Nc2cc([N+](=O)[O-])ccc2Cl)c1 (stereo unspecified)	i	i	10%	11µM*	?	-7%
Cc1cc(Cl)ccc1-n1c(CCC(=O)O)ccc1-c1cccs1	?	i	.	22µM*	.	.
COc1cc(CC(C#N)(CO)c2nc3ccccc3[nH]2)ccc1OC(F)F (stereo unspecified)	i	i	-3%	-17%	-1%	6%
CC(=O)C(=Cc1cn(-c2ccccc2)nc1-c1ccccc1)C(C)=O	i	i	4%	14µM*	0%	2%
CNc1ccccc1C(=O)OCC(=O)c1ccc(F)cc1	i	i	-16%	-4%	?	.
O=C(/C=C/c1ccccc1)Nc1cccc(C(=O)NCCCc2ccccc2)c1	i	i	0%	16%	.	?
O=c1[nH]cnc2c1ccn2C1OC(CO)C(O)C1O (stereo unspecified)	i	i	-5%	9%	.	4µM*
SMILES	FUS suppressor	Abeta rescue	aSyn rescue	TDP-43 yeast inh	Chronic BCR inh	uPA generation
CCOC(=O)Nc1cccc(Nc2ccccc2)c1	i	i	-15%	14µM*	-9%	5%
COc1ccc2c(C)cc(=S)[nH]c2c1	i	i	2%	13µM*	-6%	-1%
COc1ccc(OC)c(NC(=O)C(=O)c2cn(CC(=O)N3CCCC3)c3ccccc23)c1	.	i	-2%	4%	?	23%
O=C(NCCc1ccccc1)c1ccc(CS(=O)(=O)c2ccc(Cl)cc2)o1	i	i	-5%	3%	0%	4%
O=C1c2ccccc2C(=O)c2c1oc(C(F)(F)F)c2C(=O)c1ccccc1	.	i	-49%	3.5µM*	1%	-3%
O=C(Nc1ccccc1Cl)c1cc(C2CCCN(C(=O)C3CCCCC3)C2)on1 (stereo unspecified)	i	i	14%	16µM*	.	.
CC(C)(C)OC(=O)N1CCc2onc(-c3ccc(Br)cc3)c2C1=O	i	i	-1%	?	.	.
CCOc1ccc2nc(N3CCCC(C(=O)NCCc4ccc(OC)cc4OC)C3)sc2c1 (stereo unspecified)	i	i	.	?	.	.
Cc1ccn2c(=O)nc(SCC(=O)Nc3cccc4ccccc34)nc2c1	22µM*	i	15%	-2%	?	2%
O=C(c1ccc(-c2ccccc2Cl)o1)N1CCN(c2ccccc2O)CC1	i	i	?	22µM*	-13%	1%
CC(=O)N1c2ccccc2N(Cc2ccc(C)cc2C)C(=O)C1(C)C	i	i	?	4%	?	7.1µM*
CCOc1ccc(S(=O)(=O)N2CN(c3cccc(C(C)=O)c3)c3nc4ccccc4nc32)cc1	.	i	-10%	19%	10%	3%
Cc1ccc(C2(C)NC(=O)N(CC(=O)NCc3ccccc3Cl)C2=O)cc1 (stereo unspecified)	i	i	-1%	-11%	2%	1%
Cc1ccc(/C=C/C(=O)Nc2cccc3ncccc23)o1	i	i	0%	-9%	?	?
C=CCN1C(=O)C2(OCCCO2)c2cccc(C)c21	i	i	0%	24%	3%	0%
Fc1ccc(Nc2ncnc3c2nc2n3CCCC2)cc1	i	i	.	?	.	.
COc1ccccc1NC(=O)CC(=O)Nc1ccccc1OC	i	i	-10%	2%	3%	1%
Oc1ccccc1-c1nc2c3ccccc3c3ccccc3c2[nH]1	i	i	-34%	?	?	-9%
COc1ccc(C2C3=C(CCCC3=O)Nc3nc(C(F)(F)F)nn32)c(OC)c1OC (stereo unspecified)	i	i	-1%	2%	-9%	1%
CCOc1ccc(C(=O)COc2ccc(NC(C)=O)cc2)cc1	11µM*	i	7%	-1%	-5%	4%
